Results: ChEMBL document CHEMBL1157539, “Thousands of chemical starting points for antimalarial lead identification” (Nature, 2010)

Test system: HepG2
Assay: GSK_TCMDC: Percent inhibition of human HepG2 cell line. Test compounds present at 10uM.
Format: functional

Q: How did the Inhibition turn out when `CN1CCN(Cc2nc(-c3ccc4c(Nc5ccc(Oc6ccccc6)cc5)ccnc4c3)cs2)CC1` was run?
A: 15%

Q: With `Cc1c(CNCCCNc2cc(=O)c3ccccc3[nH]2)sc(-c2ccco2)c1Br.Cl` as the compound, how does the Inhibition read?
A: 0%

Q: How did the Inhibition turn out when `Br.CC1(C)NC(N)=NC(=N)N1OCCCCOc1ccccc1` was run?
A: 60%

Q: Which Inhibition does the source give for `COc1cccc(Cc2c(C)nc3nc(N)nc(N)c3c2C)c1.Cl` here?
A: 65%

Q: How did the Inhibition turn out when `Cc1cc(N[C@@H](Cc2ccccc2)C(=O)NCc2cccs2)nc(NCCc2ccccc2)n1.O=C(O)C(F)(F)F` was run?
A: 6%

Q: Which Inhibition does the source give for `COc1cccc2c(Oc3ccccc3C)ccnc12` here?
A: 0%

Q: `CN(c1ccc2c(c1)nc(NCc1ccccc1)n2C)c1ccnc(Nc2ccc(CS(C)(=O)=O)cc2)n1.Cl` was tested. Which Inhibition did it give?
A: 61%

Q: How did the Inhibition turn out when `Cc1cc(F)ccc1-c1nc(NCC(O)CNCCc2ccccc2)nc2c1ccc(=O)n2-c1c(F)cccc1F.O=C(O)C(F)(F)F` (stereo not given) was run?
A: 25%

Q: Which Inhibition does the source give for `O=C(NC1CCN(Cc2ccccc2)CC1)c1cc(-c2cccnc2)nc2ccc(Cl)cc12` here?
A: 0%

Q: Which Inhibition does the source give for `COc1ccc(-c2nc3c(N)nc(N)nc3nc2-c2ccccc2Cl)cc1.COc1ccc(-c2nc3nc(N)nc(N)c3nc2-c2ccccc2Cl)cc1.Cl` here?
A: 45%

Q: `O=C(NCCCCN1CCCC2c3cccc(O)c3CCC21)c1ccc(-c2ccccc2)cc1` (stereo not given) was tested. Which Inhibition did it give?
A: 18%

Q: With `O=C(Cn1cc(C=C2SC(=NC3CCCC3)N(C3CCCC3)C2=O)c2ccccc21)N1CCCC1` as the compound, how does the Inhibition read?
A: 5%

Q: For `O=C(O)c1ccc2nc(-c3ccccn3)c(-c3ccccn3)nc2c1`, which Inhibition is on record?
A: 3%

Q: With `Cc1cccc(CN2CCCC3(CCN(Cc4ccccc4O)C3)C2)c1` (stereo not given) as the compound, how does the Inhibition read?
A: 14%

Q: For `CC(C)(C)c1ccc(NC(=O)c2cccc(CN3CCCN(Cc4cccc(C#N)c4)CC3)c2)cc1.O=C(O)C(F)(F)F`, which Inhibition is on record?
A: 39%

Q: With `CN1CCN(c2cc(NC(=O)c3ccc(-c4ccc(Cl)cc4)cc3)ccc2Cl)CC1` as the compound, how does the Inhibition read?
A: 30%

Q: How did the Inhibition turn out when `O=C(Nc1ccc(Cl)cc1)c1cc(Cl)ccc1NC(=O)C1CCc2ccccc2O1` (stereo not given) was run?
A: 1%

Q: `CCOc1cc2c(cc1S(=O)(=O)c1ccc(COc3ccc(C(F)(F)F)cc3)cc1)CCN(C)CC2.Cl` was tested. Which Inhibition did it give?
A: 27%

Q: Which Inhibition does the source give for `Br.Oc1ccc(CCNCCCCNCCc2ccc(Cl)cc2)cc1O` here?
A: 33%

Q: How did the Inhibition turn out when `COc1ccc(CN2CCCC(C(=O)c3ccc(C(F)(F)F)cc3)C2)c(O)c1` (stereo not given) was run?
A: 0%

Q: For `O=C(Nc1cccc(-c2cccc(-c3nc4cc(F)ccc4[nH]3)c2)c1)Nc1ccc(F)c(F)c1F`, which Inhibition is on record?
A: 83%

Q: For `O=C(O)C(F)(F)F.O=S(=O)(NCCN1CCCC1)c1ccc(-c2ccc(CNCc3ccccc3)cc2)s1`, which Inhibition is on record?
A: 34%

Q: `CN(CCO)Cc1ccc(-c2ccc(NS(=O)(=O)c3cccc4cccnc34)cc2)cc1.O=C(O)C(F)(F)F` was tested. Which Inhibition did it give?
A: 28%

Q: For `CCCCCCN1CCN(Cc2cccc(NC(=O)c3cc4ccccc4o3)c2)CC1.O=C(O)C(F)(F)F`, which Inhibition is on record?
A: 20%

Q: For `CN(C)c1ccc(C=Cc2ccc3ccccc3n2)c(Cl)c1`, which Inhibition is on record?
A: 59%

Q: `Cc1cc(-c2nc3ccc(C(=O)NCc4ccccc4)cc3n2C2CCN(C(=O)c3ccc(-c4ccccc4)cc3)CC2)ccn1` was tested. Which Inhibition did it give?
A: 36%

Q: With `Cc1ccc(O)cc1Nc1ccnc2cc(-c3csc(CN(C)CCN(C)C)n3)ccc12` as the compound, how does the Inhibition read?
A: 3%

Q: For `COc1cc(C(=O)NCCCN2CCN(c3cccc(Cl)c3)CC2)ccc1-c1cc2cc(Cl)c(Cl)cc2[nH]1`, which Inhibition is on record?
A: 35%

Q: Which Inhibition does the source give for `COC(=O)c1c(C#N)c(OC)cc(O)c1CSC[C@@H](CN1CCCCC1)Nc1nc(-c2ccc([N+](=O)[O-])cc2)cs1` here?
A: 8%

Q: With `N#Cc1ccc(N/C(=N\c2cccc(Cl)c2Cl)NCc2ccc(Cl)cc2Cl)c(O)c1` as the compound, how does the Inhibition read?
A: 3%

Q: Which Inhibition does the source give for `CCn1c(C2CCN(CCC3CCN(C(=O)/C=C/c4ccc(Cl)c(Cl)c4)CC3)CC2)nc2ccccc21` here?
A: 17%

Q: Which Inhibition does the source give for `Cc1oc(-c2cccc(Oc3ccccc3)c2)nc1CN(Cc1cnn(C)c1)C(C)C` here?
A: 22%

Q: Which Inhibition does the source give for `O=C(Nc1ccccc1O)C1CCN(c2ncnc3cc(-c4ccc(F)cc4)sc23)CC1` here?
A: 10%

Q: With `COc1ccc(CC(=O)Nc2ccc(Nc3nc(C)cc(N4CCCC4)n3)cc2)cc1` as the compound, how does the Inhibition read?
A: 56%

Q: With `CCN(CCCN1CCCCC1)c1cc(C)nc(Nc2cc(C)ccc2C)n1.O=C(O)C(F)(F)F` as the compound, how does the Inhibition read?
A: 34%

Q: With `O=C(O)C(F)(F)F.O=S(=O)(NCCN1CCCC1)c1ccc(-c2cccc(CNC3Cc4ccccc4C3)c2)cc1` as the compound, how does the Inhibition read?
A: 55%

Q: `O=C(Nc1ccc(C(F)(F)F)cc1)NC1CCN(c2ccnc3ccccc23)CC1.O=C(O)C(F)(F)F` was tested. Which Inhibition did it give?
A: 46%

Q: `O=C(Cn1c(CCc2cccc(F)c2F)nc(=O)c2cccnc21)N(Cc1ccc(-c2ccc(C(F)(F)F)cc2)cc1)C1CCN(C2CCSCC2)CC1.O=C(O)C(O)C(O)C(=O)O` was tested. Which Inhibition did it give?
A: 49%

Q: How did the Inhibition turn out when `Cc1nc2ccccc2n1C1CC2CCC(C1)N2CCCC1(c2ccccc2)CCN(C(=O)OCc2ccccc2)CC1.O=CO` (stereo not given) was run?
A: 46%

Q: Which Inhibition does the source give for `O=C(Nc1ccc(Cl)cc1)Nc1ccc(-c2cccc(-c3nc4cc(F)ccc4[nH]3)c2)cc1` here?
A: 74%
